Reference: PubChem BioAssay AID540333 (Southern Research Specialized Biocontainment Screening …, 2011)
Out of some 10,000 compounds screened, about 320 (3.2%) were called active. The sample holds actives, similar compounds and a random draw of the others, so the mix is not that of the screen. No stated cut-off is given here; in the data, active means CPE inhibition mostly above about 9.1% (no sharp cut-off); inactive means mostly below about 7.2%.

Assay: antivirals protecting cells from dengue CPE – CPE readout, HTS (AID 540333)
Settings: Dengue virus CPE inhibition in host cells, at 20 µM; hits give high values

Row | Compound | CPE inhibition
1 | CC(=O)N1CCC2(CC1)CC(=O)c1cc(Cl)ccc1O2 | inactive
2 | COCCCNCCCCOc1ccc(Br)cc1C | inactive
3 | CCCN1C(=O)/C(=N\OCC(=O)NC23CC4CC(CC(C4)C2)C3)c2ccccc21 | 22.5% (active)
4 | CCc1ccc(OC(C)c2nnc(SCC(=O)Nc3ncccc3C)n2C)cc1 (stereo not drawn) | 0.355% (inactive)
5 | COC(=O)c1ccccc1NC(=S)N(Cc1ccc2c(c1)OCO2)Cc1cc2cc(OC)ccc2[nH]c1=O | 3.25% (inactive)
6 | O=C(Nc1cccc(Cl)c1)Nc1ccc2c(c1)C(=O)OC2 | inactive
7 | O=C(NC(=S)NC1CCSC1=O)c1cccs1 (stereo not drawn) | 12.2% (active)
8 | Cc1ccc(-c2[nH]nc3c2C(C)C(C#N)=C(N)O3)cc1 (stereo not drawn) | inactive
9 | CCNc1ccc(C(=O)OCC(=O)NCc2ccc(C)cc2)cc1[N+](=O)[O-] | 0.91% (inactive)
10 | COc1cc(OC)cc(N(C(=O)C2COc3ccccc3O2)C(C(=O)NC2CCCCC2)c2ccc(O)cc2)c1 (stereo not drawn) | 12.5% (active)
11 | O=C(N/N=C/c1cc([N+](=O)[O-])ccc1O)NC12CC3CC(CC(C3)C1)C2 | 0.635% (inactive)
12 | CC(C)Oc1cccc(C(=O)NC(=S)NCc2cccnc2)c1 | 2.73% (inactive)
13 | CC1CCc2c(C(=O)OCC(=O)Nc3cccc(S(=O)(=O)N4CCCCCC4)c3)csc2C1 (stereo not drawn) | 11.4% (active)
14 | CC(C)(C)OC(=O)N[C@H](C(=O)OC(C)(C)C)c1ccc2ccccc2c1 | 0.425% (inactive)
15 | CC(C)CC1Nc2ncnc(N3CCN(c4ccccn4)CC3)c2N(Cc2ccccc2)C1=O (stereo not drawn) | 1.43% (inactive)
16 | COc1ccc(-n2c(C)cc(/C=N/Nc3nc(N4CCOCC4)nc(N4CCOCC4)n3)c2C)cc1 | inactive
17 | COc1cc2c(cc1OC)CN(c1nc(CN3CCOCC3)nc3sc4c(c13)CCC(C)C4)CC2 (stereo not drawn) | inactive
18 | CCCc1nc2c(c(=O)c3ccccc3n2C)c(=O)n1-c1ccc(F)cc1 | 1.89% (inactive)
19 | COc1ccc(N=C2SC(CC(=O)Nc3ccccc3OC)C(=O)N2Cc2ccco2)cc1 (stereo not drawn) | 1.94% (inactive)
20 | CC(C)C(=O)NC(=S)Nc1sc2c(c1C(N)=O)CCCC2 | inactive

Row | Compound | CPE inhibition
21 | CCn1c(C)cs/c1=N\C(=S)Nc1ccccc1C | 0.08% (inactive)
22 | Cc1ccc(C(O)(C(=O)NNc2ccc3ccccc3n2)c2ccc(C)cc2)cc1 | inactive
23 | CCOC(=O)C1=C(C)NC(=O)C1CC(=O)O (stereo not drawn) | inactive
24 | COC(=O)c1ccc(CNC(=O)COC(=O)C2CCC(C(C)(C)C)CC2)cc1 (stereo not drawn) | 0.91% (inactive)
25 | Cc1ccc2nc(-c3cccc(NS(C)(=O)=O)c3)cc(-c3ccccc3)c2c1 | 24.6% (active)
26 | Cc1ccc(S(=O)(=O)Nc2ccc(NC(=O)Nc3ccc(F)cc3F)cc2)cc1 | 10.3% (inactive)
27 | O=C(/C=C/c1ccc(Cl)cc1Cl)N(Cc1ccc(Cl)cc1)C1CCS(=O)(=O)C1 (stereo not drawn) | 29.6% (active)
28 | Cc1ccccc1NC(=O)CSC1=NCCN1 | inactive
29 | Cc1ccc(NC(=O)CCC(=O)NNS(=O)(=O)c2ccccc2)cc1C | inactive
30 | CCn1cc([N+](=O)[O-])nc1C | 0.275% (inactive)
31 | CCOC(=O)[C@H]1[C@H]2COc3ccc(Cl)cc3[C@@H]2N2C(=O)c3cc(F)c(F)cc3NC(=O)[C@@]12C | 18% (active)
32 | CCOc1cc(/C=C2\C(=O)N(c3cccc(C(F)(F)F)c3)C(=O)c3ccccc32)ccc1O | 17.1% (active)
33 | CCOC(=O)c1c(C)[nH]c(C(=O)/C(C#N)=C/c2ccc(OCC)cc2)c1C | 0.085% (inactive)
34 | CC(C)N(C(=O)COC(=O)CNC(=O)c1ccc(Br)cc1)c1ccccc1 | inactive
35 | CC1CCCN(c2ccc(C(=O)NCc3ccc4c(c3)OCO4)cc2[N+](=O)[O-])C1 (stereo not drawn) | 0.66% (inactive)
36 | Cc1cc(C)cc(-n2c(SCC(=O)Nc3cccc(S(=O)(=O)NC4=NCCCCC4)c3)nc3ccccc3c2=O)c1 | 0.54% (inactive)
37 | CC(=O)c1ccc(NC(=O)/C=C/c2ccc(C)cc2)cc1 | 4.66% (inactive)
38 | COC(=O)C(Oc1ccc2c(-c3ccc(OC)cc3)cc(=O)oc2c1)c1ccccc1 (stereo not drawn) | 0.765% (inactive)
39 | O=[N+]([O-])c1cccc(/C=N/Nc2nc(NCc3ccccc3)nc(N3CCOCC3)n2)c1 | 1.39% (inactive)
40 | COC(=O)c1ccc(C(=O)NC(=S)Nc2nc3c(s2)CCCC3)cc1 | 0.85% (inactive)

Row | Compound | CPE inhibition
41 | C=CCNC(=O)C12CCC(C)(C(=O)C1Br)C2(C)C (stereo not drawn) | 0.36% (inactive)
42 | O=C(Cc1ccc(Br)cc1)N1CCN(c2ccccn2)CC1 | inactive
43 | O=C(Cc1cccs1)N/N=C/c1ccco1 | 0.08% (inactive)
44 | CCOC(=O)C(C)(C)N(Cc1ccccc1C)S(=O)(=O)c1ccc(Cl)c([N+](=O)[O-])c1 | 7.12% (inactive)
45 | O=C1CC(N(Cc2cccs2)C(=O)Nc2ccccc2)C(=O)N1c1ccc(Cl)cc1 (stereo not drawn) | 0.225% (inactive)
46 | O=S(=O)(c1ccc(Cl)cc1)N1CCN(C(=S)Nc2ccc(F)c(Cl)c2)CC1 | 13.6% (active)
47 | COCCn1c(=NC(=O)c2nc3ccccc3s2)sc2cc(S(C)(=O)=O)ccc21 | 6.63% (inactive)
48 | CCOC(=O)c1c(NC(=O)CSC(=S)N2CCOCC2)sc(C)c1C | 0.065% (inactive)
49 | COC(=O)c1ccc(CSc2nnc(NC(=O)C3CC(=O)N(Cc4ccc(C)cc4)C3)s2)cc1 (stereo not drawn) | 0.19% (inactive)
50 | C=CCN1c2ccccc2[C@]23C[C@@H](C(=O)OC)N(C(=O)NC4CCCC4)C2=NC(C(=O)OC)=C(C(=O)OC)[C@H]13 | 0.19% (inactive)
51 | O=C1CN(C(=O)CSc2nnc(Nc3ccccc3)s2)c2ccccc2N1 | inactive
52 | COc1ccc(-n2c(CNc3ccc(C)cc3)nnc2SCc2ccccc2)cc1 | 13.1% (active)
53 | Fc1cccc2sc(Nc3nc4cc5c(cc4s3)OCO5)nc12 | 13.5% (active)
54 | CCNC(=S)N(CCc1cccc(C)c1)Cc1cc2cc(OC)c(OC)cc2[nH]c1=O | 5.32% (inactive)
55 | O=C1CN(C(=O)COC(=O)/C=C/c2ccc(OC(F)F)cc2)c2ccccc2N1 | inactive
56 | CCOC1OC(=O)C(Cl)=C1Nc1ccc(C)cc1C (stereo not drawn) | 0.385% (inactive)
57 | NC(=O)C1(NC(=O)[C@@H]2CC3(CC(c4cccc(NC(=O)[C@@H]5CCC(=O)N5)c4)=NO3)CN2C(=O)c2cnccn2)CC1 (stereo partly drawn) | 0.745% (inactive)
58 | O=C(NCc1nnc(SCc2ccc(C(F)(F)F)cc2)n1-c1ccccc1)C12CC3CC(CC(C3)C1)C2 | 9.12% (active)
